The values below come from PubChem BioAssay (NCATS).

The nature of assay [1]: Cell Viability - LYMP2-025 (AID 976).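 Further: plate controls were DMSO only for no effect and tetraoctylammonium bromide control for full effect.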 In a few lines: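 Human lymphoblastoid LYMP2-025 cells, 2500/well, exposed 24 h at 37 C in complete medium in 1536-well qHTS. Viability as cellular ATP by CellTiter-Glo luminescence; AC50 from Hill fits of concentration-response data.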
Assay [2] in a line: Cell Viability - LYMP2-006 (AID 978). Further: on the % scale 0 is the no-effect control and ±100 the full control effect; nearly all actives have a fitted effect of over 60% in size. A digest of the protocol:
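Concentration-dependent loss of intracellular ATP in a human lymphoblastoid line after 24 hr treatment at 37 C was measured by CellTiter-Glo luminescence, with AC50 values obtained from standard Hill-equation modelling.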

Assay [3] can be described thus: Cell Viability - LYMP2-007 (AID 979).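 Further: cells exposed to compound for 24 h before reading; 0% = DMSO only and the negative end = 92 µM tetraoctylammonium bromide; nearly all actives have a fitted effect of over 60% in size.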 In a few lines:
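Human lymphoblastoid LYMP2-007 cells (2500/well) preincubated 5 h at 37 C, then treated 24 h at 37 C in complete medium. Viability by CellTiter-Glo ATP luminescence after 30 min at room temperature; AC50 from Hill fits.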

A short description of assay [4]: Cell Viability - LYMP2-008 (AID 980). Further: on the % scale 0 is the no-effect control and ±100 the full control effect; nearly all actives have a fitted effect of over 60% in size. In a few lines:
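LYMP2-008 lymphoblastoid cells (2500/well) plated 5 h, then treated 24 h at 37 C in complete medium. Viability read as intracellular ATP by CellTiter-Glo luminescence after 30 min at room temperature; AC50 from Hill fits.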

Assay [5] can be described thus: Cell Viability - LYMP2-010 (AID 981). Further: on the % scale 0 is the no-effect control and ±100 the full control effect; nearly all actives have a fitted effect of over 55% in size. A digest of the protocol: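 Human lymphoblastoid LYMP2-010 cells (2500/well) treated 24 h at 37 C in complete medium; viability read as intracellular ATP by CellTiter-Glo luminescence. AC50 from Hill fits of concentration-response data; tetraoctylammonium bromide positive control.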
The nature of assay [6]: Cell Viability - LYMP2-012 (AID 982).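 Further: cellular ATP by luciferase luminescence where a drop means cytotoxicity; cells exposed to compound for one day before reading; 0% = DMSO only and full loss = 92 µM tetraoctylammonium bromide; nearly all actives have a fitted effect of over 55% in size.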
The nature of assay [7]: Cell Viability - LYMP2-014 (AID 983).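 Further: plate controls were DMSO only for no effect and 92 µM tetraoctylammonium bromide for full effect; nearly all actives have a fitted effect of over 50% in size.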 A digest of the protocol: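 LYMP2-014 human lymphoblastoid cells, 2500/well, treated 24 h at 37 C in complete medium; viability by CellTiter-Glo ATP luminescence after 30 min at room temperature. AC50 from Hill fits of qHTS concentration-response; tetraoctylammonium bromide positive control.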
Assay [8] in a line: Cell Viability - LYMP2-016 (AID 984). Further: on the % scale 0 is the no-effect control and ±100 the full control effect; nearly all actives have a fitted effect of over 55% in size. A digest of the protocol: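 Acute toxicity in a Coriell human lymphoblastoid line is scored as loss of intracellular ATP over 24 h of treatment in complete medium. CellTiter-Glo signal is fitted across concentrations with the Hill equation to give AC50.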
Assay [9] in a line: Cell Viability - LYMP2-018 (AID 985).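 Further: compound exposure lasted 24 hr at 37 °C; plate controls were DMSO only for no effect and tetraoctylammonium bromide at 92 µM for full effect; nearly all actives have a fitted effect of over 50% in size.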 In a few lines: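 Human lymphoblastoid LYMP2-018 cells, 2500/well, settled 5 hr at 37 C then exposed to compound 24 hr at 37 C; intracellular ATP measured by CellTiter-Glo luminescence. AC50 from Hill-equation concentration-response fits.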
Assay [10] in a line: Cell Viability - LYMP2-020 (AID 986).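 Further: plate controls were DMSO only for no effect and tetraoctylammonium bromide at 92 µM for full effect; nearly all actives have a fitted effect of over 55% in size.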 In a few lines: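 Human lymphoblastoid LYMP2-020 cells (2500/well) preincubated 5 h at 37 C, then treated 24 h at 37 C. Viability measured as intracellular ATP by CellTiter-Glo luminescence after 30 min at room temperature; AC50 from Hill fits.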
The nature of assay [11]: Cell Viability - LYMP2-022 (AID 987). In a few lines:
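LYMP2-022 lymphoblastoid cells (2500/well, complete medium) were treated with compounds for 24 hours at 37 C; intracellular ATP was then read by CellTiter-Glo luminescence after 30 min at room temperature. AC50 values were derived from Hill-equation fits.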

A short description of assay [12]: Cell Viability - LYMP2-024 (AID 988).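 Further: plate controls were DMSO only for no effect and 92 µM tetraoctylammonium bromide for full effect; nearly all actives have a fitted effect of over 60% in size.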 A digest of the protocol:
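Human lymphoblastoid LYMP2-024 cells (2500/well) rested 5 hr, then treated with compound for 24 hr at 37 C in complete medium. Viability was measured as intracellular ATP by CellTiter-Glo luminescence. AC50 values came from Hill-equation fits.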

A short description of assay [13]: Cell Viability - LYMP1-002 - Assay at 24 hr (AID 993). Further: on the % scale 0 is the no-effect control and ±100 the full control effect. In a few lines: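 Human lymphoblastoid LYMP1-002 cells (2500/well) treated 24 h at 37 °C; viability as intracellular ATP by CellTiter-Glo luminescence. Tetraoctylammonium bromide as positive control; AC50 from Hill-equation fits of qHTS concentration-response.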
Assay [14] can be described thus: Cell Viability - LYMP1-002 - Assay at 40 hr (AID 994). A digest of the protocol: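 LYMP1-002 human lymphoblastoid cells (2500/well, complete medium) were treated with compounds for 40 hr at 37 C. Intracellular ATP was measured by CellTiter-Glo luminescence, and AC50 values came from Hill-equation fits of concentration-response data; tetraoctylammonium bromide was the positive control.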

A short description of assay [15]: qHTS Assay for Lipid Storage Modulators (AID 1519; calls by dose curve; on activity change, negative = inhibition: on the % scale 0 is the no-effect control and ±100 the full control effect). Particulars: Drosophila S3 cells, BODIPY lipid droplet/cell ratio, laser cytometry, cells loaded with oleic acid; for activity change, negative = inhibition: at 57.5 µM (top of the series). In a few lines: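 Cells seeded at 5,000 per well were treated with compounds over a concentration series and loaded with oleic acid (400 uM, as added). Lipid droplet fluorescence (488 nm excitation, 500-530 nm channel) was read by laser-scanning cytometry and normalized to 20 uM Triacsin C.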

Assay [16] deals with Alpha-galactosidase A (Homo sapiens) (UniProt P06280). Put plainly: Counterscreen for Glucocerebrosidase Inhibitors: qHTS Assay for Human alpha-Galactosidase at pH 4.5 (AID 992). Further: 0% is about no effect. In a few lines:
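Read-out is 4-methylumbelliferone fluorescence (365 nm excitation, 440 nm emission) after a pH 10 NaOH/glycine stop. Reactions held 2 nM enzyme and 80 uM substrate at pH 4.5 for 20 min at room temperature.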
In general terms: Counterscreens check selectivity or assay interference.

The target in assay [17] is alpha-glucosidase (Oryza sativa, rice) (UniProt Q653V4). The assay can be described thus: Counterscreen for Glucocerebrosidase Inhibitors: qHTS Assay for Rice alpha-Glucosidase at pH 5.0 (AID 997).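 Further: 0% = full activity with enzyme and -100% = basal without enzyme.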 In a few lines: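 Rice alpha-glucosidase (4 nM final) with 400 uM 4-methylumbelliferyl-alpha-D-glucopyranoside in citrate buffer pH 5.0, 20 min at room temperature, stopped at pH 10; fluorescence 365/440 nm, compounds 0.7 nM–77 uM, AC50 from Hill fits.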

For assay [18], the target named is DNA repair nuclease/redox regulator APEX1 (Homo sapiens) (UniProt P27695). The assay can be described thus: qHTS Validation Assay for Inhibitors of the Human Apurinic/apyrimidinic Endonuclease 1 (APE1) (AID 1705; further: potency means the concentration at half of the fitted maximal effect;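 on activity change, negative = inhibition: TAMRA fluorescence gain over two minutes as APE1 cuts a quenched THF abasic duplex; on the % scale 0 is the no-effect control and ±100 the full control effect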). A digest of the protocol:
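Endonuclease activity of human APE1 is followed as dequenching when the enzyme incises a tetrahydrofuran abasic site in a short duplex labelled 5'-TAMRA/3'-BHQ-2 (50 nM final), after 15 min enzyme–compound preincubation at room temperature.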

Assay [19] can be described thus: Counterscreen for APE1 Inhibitors: Fluorescent Dye Displacement Validation Assay (AID 1707). Further: potency means the concentration at half of the fitted maximal effect.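 On activity change, negative = inhibition: plate controls were ThO with dsDNA and no compound for no effect and ThO without dsDNA for full effect.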 In a few lines: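 ThO 250 nM + dsDNA 50 nM (THF abasic site, 5'-TAMRA), Tris-HCl pH7.5/50mM NaCl/2 mM MgCl2/0.01% Tween-20; compounds pin-transferred; ex 480/em 540 nm endpoint. Neutral = no compound; no-DNA ThO wells = negative control.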
[20] abbreviates: measured here: cell count channel max response.
[21] abbreviates: measured here: lipid channel max response.

“And” between values parts separate entries of the source, which are not always exact repeats. Equal entries are not always repeated. Results filed as inconclusive are left out. The source made the active and inactive calls. Unless noted, the call rests on the fitted dose curve; in most records, active means well fitted curve in the direction sought with a large enough effect; inconclusive means small, poorly fitted or top-dose-only effect, or another doubt; inactive means no such curve, though single readings can be large; an effect the other way counts as inactive or inconclusive.

Chain of DNA repair nuclease/redox regulator APEX1 (Homo sapiens) (P27695 whole entry, looked up): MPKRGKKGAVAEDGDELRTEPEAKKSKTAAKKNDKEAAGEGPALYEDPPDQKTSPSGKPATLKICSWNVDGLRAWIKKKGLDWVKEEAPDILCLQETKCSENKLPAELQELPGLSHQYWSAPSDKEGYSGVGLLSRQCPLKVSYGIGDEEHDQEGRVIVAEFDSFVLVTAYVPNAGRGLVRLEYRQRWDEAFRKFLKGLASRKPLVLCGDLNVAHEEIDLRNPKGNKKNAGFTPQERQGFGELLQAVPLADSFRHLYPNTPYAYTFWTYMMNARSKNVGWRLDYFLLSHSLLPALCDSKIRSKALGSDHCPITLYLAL
Chain of Alpha-galactosidase A (Homo sapiens) (P06280 whole entry, looked up): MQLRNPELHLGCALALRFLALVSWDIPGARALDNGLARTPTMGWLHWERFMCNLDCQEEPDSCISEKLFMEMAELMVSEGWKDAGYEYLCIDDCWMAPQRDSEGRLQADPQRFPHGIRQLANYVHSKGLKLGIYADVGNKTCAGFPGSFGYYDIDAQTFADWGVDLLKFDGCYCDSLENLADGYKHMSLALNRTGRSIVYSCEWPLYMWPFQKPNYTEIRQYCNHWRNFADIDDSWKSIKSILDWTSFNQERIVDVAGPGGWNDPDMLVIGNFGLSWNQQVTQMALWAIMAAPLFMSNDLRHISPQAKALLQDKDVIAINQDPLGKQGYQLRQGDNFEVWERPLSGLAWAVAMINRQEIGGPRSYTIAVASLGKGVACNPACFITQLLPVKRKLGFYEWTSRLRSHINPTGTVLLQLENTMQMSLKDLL

On to `Cc1ccc(-c2cc(C(F)(F)F)nn2-c2ccc(S(N)(=O)=O)cc2)cc1`, for which the result in assay [1], in [2], in assay [3], in assay [4], in assay [5] and in assay [6] was inactive. The result in assay [7], in [8], in assay [9], in [10], in assay [11] and in assay [12] was inactive. Besides, the call in assay [13] was inactive. Also, the Potency result in [14] is “inactive”. In assay [15], the activity change, negative = inhibition is 7.63% (inactive). Also, the values for the max response in [15] (setting [20]) and in assay [15] (setting [21]) were 18.8% and 30%, respectively.
Consider `Cc1ccccc1N1C(=O)c2cc(S(N)(=O)=O)c(Cl)cc2NC1C` (stereo not given), for which the call in assay [16] and in [17] was inactive. Moreover, in [15], the activity change, negative = inhibition was 5.05% (inactive) and -0.764% (inactive). In addition, the max response is 11.3% and 51.4% in [15] (setting [20]); 18.3% and 52% in [15] (setting [21]). In addition, the Potency result in [18] is “inactive”.
Turning to `O=C(Nc1ccc([N+](=O)[O-])cc1Cl)c1cc(Cl)ccc1O`, the molecule was called inactive in [16] and in assay [17]. Moreover, the Potency result in assay [18] is “inactive”. In addition, the Potency in assay [19] was 3.98 µM (active).
As for `CN(C)C(=O)C(CCN1CCC(O)(c2ccc(Cl)cc2)CC1)(c1ccccc1)c1ccccc1`, the outcome in assay [16] and in assay [17] was inactive. In addition, the Potency entry in [18] and in [19] was “inactive” in each case.
Turning to `CN(Cc1cnc2nc(N)nc(N)c2n1)c1ccc(C(=O)N[C@@H](CCC(=O)O)C(=O)O)cc1`, the call in assay [16] and in assay [17] was inactive. Also, the activity change, negative = inhibition in assay [15] was 0.2% (inactive). Also, the max response in assay [15] (setting [20]) is -11.7%; in assay [15] (setting [21]), -9.12%. In [18], the Potency was 20 µM (active).
In the case of `CCCCc1oc2ccccc2c1C(=O)c1cc(I)c(OCCN(CC)CC)c(I)c1`, the call in assay [16] and in [17] was inactive. Moreover, the activity change, negative = inhibition in [15] is -1.96% (inactive). Besides, the max response in assay [15] (setting [20]) was found to be 0.489%; in assay [15] (setting [21]), 1.02%. Further, in [18], the Potency result was “inactive”.
In the case of `CC(C)C(=O)Nc1ccc([N+](=O)[O-])c(C(F)(F)F)c1`, the molecule was called inactive in [1], in [2], in assay [3], in assay [4], in assay [5] and in assay [6]. Moreover, the result in assay [7], in assay [8], in [9], in assay [10], in [11] and in assay [12] was inactive. The result in assay [16], in [13] and in [17] was inactive. Also, the Potency entry in assay [14], in assay [18] and in assay [19] was “inactive” in each case.
Regarding `NC(=O)NO`, the call in assay [16] and in [17] was inactive. Besides, in assay [15], the activity change, negative = inhibition is 7.16% (inactive). The values for the max response in [15] (setting [20]) and in assay [15] (setting [21]) were 21% and 26.4%, respectively. The Potency entry in [18] and in assay [19] was “inactive” throughout.
As for `Cn1ccc2cc3c(cc21)CCN3C(=O)Nc1cccnc1`, the call in assay [16] and in assay [17] was inactive. Besides, the Potency result in assay [18] is “inactive”.
Turning to `COc1ccc(CCN(C)CCCC(C#N)(c2ccc(OC)c(OC)c2)C(C)C)cc1OC` (stereo not given), the call in assay [1] and in [13] was inactive. For the same molecule, the Potency result in [18] and in [19] was “inactive” throughout.
Regarding `O=c1c(-c2ccc(O)cc2)coc2cc(O)cc(O)c12`, the outcome in assay [1], in [2], in assay [3], in [4], in assay [6] and in assay [7] was inactive. The result in [8], in assay [9], in assay [10], in assay [11], in assay [12] and in assay [16] was inactive. The outcome in [13] and in assay [17] was inactive. For the same molecule, the Potency result in assay [14] and in [18] was “inactive” each time. The activity change, negative = inhibition in assay [15] is -6.97% (inactive). Also, the max response in assay [15] (setting [20]) was determined as 15.5%; in assay [15] (setting [21]) it was 9.16%.
Consider `COc1cc2nc(N3CCN(C(=O)c4ccco4)CC3)nc(N)c2cc1OC`, for which the Potency result in assay [18] was “inactive”.
